These results are taken from PubChem BioAssay AID720610 (Broad Institute, 2013).

The nature of this test: HeLa cell viability by resazurin reduction, late-stage follow-up, mechanism study for HRAS target identification, Alamar Blue fluorescence, 8-48 h, dry powder (AID 720610). (Resazurin is reduced to fluorescent resorufin, in cell work by metabolically active cells.)

Results filed as inconclusive are left out. Calls of active or inactive are those of the source.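 Rule for the calls: active = compounds whose fitted half-maximal signal loss occurs at or below twice the top dose at every exposure time; inconclusive = exposure times disagree on the call; inactive = the rest.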

Regarding `Cc1onc(C(=O)N2CCN(C(c3ccncc3)c3ccncc3)CC2)c1[N+](=O)[O-]`, the compound was classed as inactive.

Take `CCC(=O)N(c1ccc(OC)c(Cl)c1)C(C(=O)NCCc1ccccc1)c1cccs1` (configuration not stated): the compound was classed as inactive.
